Screening results (PubChem BioAssay)
Compounds with a hit are over-represented: about 2.2% of the library has one in this group of screens.
Cardio protect – protects H9c2 cardiomyocytes from peroxide injury; H2O2 injury protection, ATPLite, 2 h; protection from H2O2 cell death, % at 20 µM; 0.63% of 360,000 active;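 active = compounds giving at least 50% protection of heart cells from peroxide-induced death in the single-dose screen, raw or plate-pattern-corrected value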;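 note: 0% = DMSO wells with peroxide and 100% = DMSO wells without peroxide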
hiPSC survival – hiPSC single-cell survival enhancement; ATPlite luminescence; 100% = ROCK inhibitor wells, 0% = DMSO; survival enhancement, % at 20 µM; 0.044% of 360,000 active; AID 602274; in the data active = survival enhancement above about 18%;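 note: cells exposed to compounds for 16 hours before the ATP read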
ABCB6 inh MLPCN – blocks the human ABCB6 transporter; AID 602162; 0.19% of 360,000 active; fluorescence ratio to DMSO, % at 10 µM; Q9NP58; K562-ABCB6 porphyrin accumulation, flow cytometry, 1 h; active compounds read low;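 active = fluorescence ratio to DMSO below 75%, the collection mean minus 3 SD; inconclusive = too few cells collected in the well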;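 note: signal is porphyrin accumulated inside mitochondria; 100% equals median channel fluorescence of DMSO control wells; lower ratio means ABCB6 inhibition with less porphyrin fluorescence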
Target sequence (Q9NP58 whole entry, looked up): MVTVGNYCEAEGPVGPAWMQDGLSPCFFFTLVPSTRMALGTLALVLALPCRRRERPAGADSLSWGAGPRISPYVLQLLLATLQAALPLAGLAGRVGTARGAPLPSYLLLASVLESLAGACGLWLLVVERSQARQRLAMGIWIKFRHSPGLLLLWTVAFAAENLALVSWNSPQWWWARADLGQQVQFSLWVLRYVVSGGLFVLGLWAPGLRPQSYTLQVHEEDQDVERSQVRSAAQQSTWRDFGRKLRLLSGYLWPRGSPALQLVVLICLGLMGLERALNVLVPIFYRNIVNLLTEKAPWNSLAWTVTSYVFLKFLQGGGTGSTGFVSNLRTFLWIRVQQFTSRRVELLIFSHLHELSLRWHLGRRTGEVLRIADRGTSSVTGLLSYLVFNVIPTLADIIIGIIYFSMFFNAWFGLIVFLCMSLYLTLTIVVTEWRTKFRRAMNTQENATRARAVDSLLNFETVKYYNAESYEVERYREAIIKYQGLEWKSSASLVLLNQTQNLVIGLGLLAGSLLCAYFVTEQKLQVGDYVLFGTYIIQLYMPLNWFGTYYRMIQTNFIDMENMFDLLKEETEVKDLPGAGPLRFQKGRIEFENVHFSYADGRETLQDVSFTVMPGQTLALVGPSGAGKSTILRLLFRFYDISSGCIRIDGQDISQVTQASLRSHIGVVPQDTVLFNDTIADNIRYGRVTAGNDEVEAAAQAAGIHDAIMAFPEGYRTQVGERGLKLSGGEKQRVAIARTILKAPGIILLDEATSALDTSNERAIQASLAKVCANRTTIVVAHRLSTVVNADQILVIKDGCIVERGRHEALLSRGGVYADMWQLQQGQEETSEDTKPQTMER
beta cell repl – inducers of beta-cell replication in MIN6 cells | MIN6 cells proliferation, ATPlite luminescence, 48 h; cells starved in 0.2% serum; 100% = growth in 10% serum | proliferation, % at 10 µM | 0.29% of 330,000 active | AID 2380;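 active = compounds whose signal lies at least 3.5 SD above the mean of all wells on their plate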;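 note: 0% = DMSO-treated cells in low-serum medium and 100% = 10% serum control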
Myeloid diff 2 – promotes myeloid progenitor differentiation. ER-HoxA9 myeloid progenitors, lysozyme-GFP differentiation, flow cytometry. calls only at 10 µM. 1% of 360,000 active;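 active = normalized GFP-positive differentiation at or above the plate's own cutoff, the solvent-only control mean plus 3 SD; inconclusive = no clear call, values can overlap the other calls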;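 note: cells exposed to compound for four days before flow analysis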
* marks the source's active call; other numbers are inactive results; i = inactive; ? = inconclusive; / = no result given; + = active, no number.

SMILES | Cardio protect | hiPSC survival | ABCB6 inh MLPCN | beta cell repl | Myeloid diff 2
C=CCOn1c(=O)c(-c2ccc(Cl)cc2)[n+]([O-])c2ccccc21 | 4.9 | -0.4 | 98.0 | -0.1 | i
Cc1ccc(N2C(=O)C3C4C=CC(C4)C3C2=O)cc1C (centres undefined) | 0.8 | 2.8 | 88.0 | -2.3 | i
CCCN(CCC)C(=O)Cn1c(=O)c2sccc2n2c(=S)sc(-c3ccccc3)c12 | 9.2 | -0.9 | 432.0 | -4.0 | +
O=C(O)c1ccccc1CSc1nc2ccccc2n1Cc1ccccc1C(=O)O | -4.0 | -1.3 | 123.0 | 1.7 | +
N#Cc1nc(-c2ccco2)oc1NCc1ccco1 | 7.5 | 0.0 | 97.0 | -0.7 | i
CCc1ccccc1OCC(=O)Nc1ccc(N2CCCC2)cc1C | -9.7 | 0.2 | 238.0 | -7.5 | +
O=C(Nc1ccc(N2CCOCC2)cc1)Nc1ccc2nc(-c3ccco3)c(-c3ccco3)nc2c1 | 63.2* | -1.6 | 100.0 | -5.7 | /
CN1CCN(S(=O)(=O)NC[C@H]2O[C@@H](n3cnc4c(N)ncnc43)[C@H](O)[C@@H]2O)CC1 | -21.7 | 1.7 | 94.0 | / | +
CCCc1cc(=O)oc2c(CNc3ccc(OCC)cc3)c(O)ccc12 | 59.4* | 1.9 | 97.0 | -1.3 | /
COc1ccc(C(=O)Nc2cccc(/C(C)=N\NC(=O)c3ccoc3C)c2)cc1OC | 18.8 | -0.2 | 103.0 | -1.8 | i
O=c1c2ccccc2sc2ccc(NCCCN3CCOCC3)cc12 | -6.9 | 1.3 | 153.0 | -5.9 | +
c1cc2[nH]snc2c2nc(C3CC3)nc12 | 85.9* | 0.1 | 97.0 | -3.8 | i
Cc1ccc(C(=O)O)cc1N=Cc1cc(Br)cc(Br)c1O | 76.7* | -1.1 | 107.0 | / | i
Cc1cc(N2CCCC2)ccc1NC(=O)COc1ccccc1 | 6.1 | -0.1 | 215.0 | -2.3 | +
O=C(N/N=C/C1=C(N2CCOCC2)C(=C\c2ccccc2)/CC1)Nc1ccccc1 | 0.1 | 0.0 | 101.0 | 0.0 | i
CC(CNC(=O)C(C)(C)C)NC(=O)C(C)(C)C (centres undefined) | 2.0 | -2.4 | 85.0 | 2.2 | i
Nc1ccc2c(c1)C(=NO)c1ccccc1-2 | -7.5 | -0.4 | 93.0 | / | i
CCOc1ccc(OCCC(=O)N2CCN(S(=O)(=O)c3ccc(F)cc3)CC2)cc1 | -6.6 | -0.3 | 102.0 | 1.8 | i
Cc1ccc(OCC(=O)N/N=C\c2ccc(O)cc2)c([N+](=O)[O-])c1 | -2.4 | 3.0 | 89.0 | -3.0 | i
CCOc1cc(C(=O)Nc2ccc3c(c2)OCO3)ccc1OCCOc1ccccc1Cl | -17.4 | -1.7 | 81.0 | 1.1 | i
COc1ccccc1C/C(N)=N/OC(=O)COc1cccc2ccccc12 | -1.9 | -0.8 | 102.0 | -3.0 | i
CC(C)(C)c1ccc(S(=O)(=O)NC(=O)C2(C)CCN2C(=O)Cc2cc(F)ccc2F)cc1 (centres undefined) | 3.3 | -1.9 | 107.0 | / | i
O=C(c1cc(-c2cccc(Cl)c2)on1)N1CCc2ccccc2C1 | -5.5 | -0.4 | 87.0 | 0.0 | +
O=c1oc2ccccc2cc1-c1nc2c(s1)CCc1ccccc1-2 | -3.1 | 0.5 | 131.0 | -4.5 | i
CCCCc1ccc(-c2csc(/C(C#N)=C/c3ccco3)n2)cc1 | -9.3 | 0.0 | 115.0 | -3.7 | +
SMILES | Cardio protect | hiPSC survival | ABCB6 inh MLPCN | beta cell repl | Myeloid diff 2
Cc1cccc(NS(=O)(=O)c2ccc(-c3cnc(C4CC4)o3)cc2)c1C | -8.0 | 0.3 | 101.0 | -6.7 | ?
O=C(CN1CCN(C2CCCCC2)CC1)Nc1ccc(Br)cc1 | 2.7 | -0.2 | 99.0 | -0.1 | i
Cc1c(NC(=O)COC(=O)c2cc(-c3ccc(-c4ccccc4)cc3)nc3ccccc23)c(=O)n(-c2ccccc2)n1C | -16.2 | -3.2 | 95.0 | / | +
O=C(/C=C/c1cccs1)N1CCN(c2ccccc2F)CC1 | -3.1 | -0.2 | 102.0 | -3.1 | i
Cc1cc(NC(=O)CSc2nc(-c3cccs3)cc(C(F)(F)F)n2)no1 | 3.4 | -0.5 | 95.0 | -4.2 | +
N#CCSc1ccccc1NC(=O)COc1ccc(-c2nnco2)cc1 | -3.2 | 0.1 | 218.0 | 0.1 | +
N/C(=N\OC(=O)Nc1ccc(Cl)cc1)c1ncc(C(F)(F)F)cc1Cl | -9.4 | 0.7 | 95.0 | 0.0 | i
O=C(NNC(=O)c1ccc([N+](=O)[O-])o1)c1ccccc1 | 8.5 | -1.7 | 90.0 | -3.3 | +
Cc1ccc(COc2ccccc2-c2cc(C(=O)N/N=C/c3cccnc3)[nH]n2)cc1 | 50.2* | -0.7 | 92.0 | -3.4 | i
C/C(=N/Nc1nc(-c2ccccc2)cc(-c2ccc(F)cc2)n1)c1cccc(N)c1 | 4.6 | 0.0 | 97.0 | -2.7 | i
COCCNC(=O)NC(=O)CSc1nc(C)c(C)c(C)n1 | -2.1 | -0.6 | 97.0 | -4.2 | +
Cc1ccc(F)c(S(=O)(=O)NC(=O)C2(C)CCN2C(=O)Cc2ccc(Cl)cc2Cl)c1 (centres undefined) | -2.9 | 0.7 | 98.0 | / | i
COc1ccc(-c2ccc(CN3C(CC(C)C)C(=O)N(Cc4cn(CC5CCCCC5)nn4)CCS3(=O)=O)cc2)cc1OC (centres undefined) | -17.4 | 0.5 | 100.0 | / | i
Cc1cc(N(C(=O)c2ccco2)C(C(=O)NC2CCCCC2)c2ccccc2)ccc1-n1cnnn1 (centres undefined) | -4.8 | 1.5 | 98.0 | -1.6 | i
Cc1cccc(OCC(=O)NCC(=O)N/N=C/c2cc(Br)cc(Br)c2O)c1 | 59.2* | 0.9 | 92.0 | 0.0 | i
O=C(O)c1ccc(CSc2nc3ccccc3[nH]2)cc1 | -8.3 | -0.2 | 101.0 | -4.3 | i
CCOc1ccc(NC(=O)CC(C)S(=O)(=O)c2ccc3c(c2)NC(=O)CO3)cc1 (centres undefined) | 3.7 | 0.6 | 97.0 | -3.8 | i
CCc1nnc(NC(=O)COc2ccc([N+](=O)[O-])cc2)s1 | -6.5 | 2.3 | 90.0 | 4.8 | i
Cc1ccc(C(=O)N2N=C(c3ccccc3)CC2(O)C(F)(F)F)o1 (centres undefined) | -3.7 | -0.2 | 101.0 | 2.0 | i
Oc1ccc(-c2onc(C(F)(F)F)c2-c2cscn2)c(O)c1 | -2.4 | 19.6* | 118.0 | -3.0 | i
COC(=O)c1cc(OC)c(OC)cc1NC(=O)c1ccc(OC)c(OC)c1 | 51.9* | 6.0 | 95.0 | -2.0 | i
O=C(N/N=C/c1ccccn1)c1cc(-c2cccc3ccccc23)n[nH]1 | 56.3* | -0.6 | 100.0 | -3.4 | i
COc1cc(CNCc2ccco2)cc(OC)c1O | -4.3 | 0.1 | 91.0 | -2.5 | i
COc1cccc(C(=O)O/N=C(\N)Cc2ccc(Cl)cc2)c1 | -15.9 | -0.8 | 99.0 | 0.0 | i
OCC[C@H]1C[C@@H](O)[C@H](O)[C@]2(CCCc3ccccc3O2)O1 | -0.5 | 2.1 | 104.0 | 2.8 | i
O=C(C[C@@H]1C/C=C/CC[C@@H](Cc2ccc(F)cc2)C(=O)O[C@@H](c2ccccc2)CNC1=O)NCCO | 58.6* | -1.3 | 91.0 | -2.7 | i
CS(=O)(=O)c1nc(S(=O)(=O)c2ccc(Cl)cc2)c(N2CCN(CCO)CC2)s1 | 9.2 | -0.5 | 101.0 | -2.4 | +
